Sampled rows, rich in hits. Any-hit rate of the full collection: about 0.5%.
AT treatment: candidate therapy for ataxia-telangiectasia. 320,000 compounds, 0.19% hits. F2112 A-T fibroblasts, KAP-1 phosphorylation AlphaLISA; neocarzinostatin DNA damage 30 min before lysis. Potency, µM (highest dose often 57.5 µM), for the others: at the top dose activation, hits mostly activators; also: potency is read from the fitted curve at half-maximal effect; % of control where 0% means no effect; nearly all actives have a fitted effect of over 45% in size
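hTERT-immortalized A-T patient fibroblasts (F2112), 500 cells/well in OPTI-MEM, 1% FBS, got compounds for 60 min, then NCS for 30 min at 37C. Lysates were then assayed for phospho-KAP-1 by AlphaLISA (anti-pKAP1 donor, anti-KAP1 acceptor beads), 6 hr at 25C.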
RGS4 inhibitor: human RGS4 inhibition | 390,000 compounds, 0.039% hits | AID 504845 | Potency, µM (highest dose often 114 µM), for inactives: at the top dose activity change, negative = inhibition, hits mostly inhibitors | P49798 | Transcreener GDP fluorescence polarization, RGS4-accelerated GTP hydrolysis; also: potency is read from the fitted curve at half-maximal effect; % is scaled to controls: 0 for no effect and ±100 for the full control effect; nearly all actives have a fitted effect of over 75% in size
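MLSMR compounds (23 nl, pin-transferred) preincubated 10 min at room temperature with a 500nM (2x) first reagent, then RGS4 at 900nM (2x) plus Transcreener GDP mix added; fluorescence polarization (620/688 nm) read before and after 90 min at 30 °C.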
TRPML1 agonist: human mucolipin-1 channel agonism | activation, % (no concentration beside the values) | TRPML1-expressing cells, Ca2+ dye fluorescence, FDSS | 410,000 compounds, 0.12% hits | Q9GZU1; in the data active = activation above about 50%; inconclusive = mostly about 30% to 49%; also: 0% is about no effect
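Kinetic FDSS Ca2+ read in Tet-induced TRPML1-DL cells (ABD Ca8 dye plus quencher, 45-90 min RT loading): baseline, then compound, then 110 s agonist window; EC80 agonist 54-4 at 4uM final added afterwards for a 110 s antagonist window.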
TRPV1 ag: human TRPV1 agonism. Q8NER1. TRPV1-expressing cells, Fluo-8 calcium influx, agonist mode. activation, % at 8.33 µM. 320,000 compounds, 0.19% hits. AID 540275; in the data active = activation above about 80%; inconclusive = between about 30% and that limit; also: 0% is about no effect
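Cells expressing TRPV1 were dye-loaded with Fluo-8 and read kinetically: 10 s baseline, 3 min after compound (agonist portion), then 2 min after EC20 capsaicin (allosteric enhancer portion). Calcium-bound dye fluorescence at 480/520 nm.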
TRPML1 inh: human mucolipin-1 channel inhibition. TRPML1-inducible cells, Ca2+ dye fluorescence, FDSS; stronger effect = lower value; inhibition of EC80 agonist-evoked calcium signal. activity change, negative = inhibition, % (test concentration not listed). 390,000 compounds, 0.02% hits. AID 624415; in the data active = activity change below about -50%; inconclusive = between about -30% and that limit;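 also: stimulus is agonist 54-4 at its EC80 concentration; % is scaled to controls: 0 for no effect and ±100 for the full control effect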
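TRPML1-DL cells, Tet-induced overnight (~16 h, 37 °C) at 1,500 cells/well, were loaded with Ca8 no-wash dye plus quencher for 45-90 min at room temperature. Compounds were pinned during FDSS kinetic reading; agonist 54-4 at EC80 (4 uM final) then added.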
TRPV1 potentiator: potentiators of human vanilloid receptor 1 (TRPV1); 320,000 compounds, 0.02% hits; Q8NER1; TRPV1-expressing cells, Fluo-8 calcium influx, capsaicin EC20 potentiation; AID 540277; potentiation, % at 8.33 µM; in the data active = potentiation above about 80%; inconclusive = between about 30% and that limit; also: 0% is about no effect
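Cells expressing TRPV1 were dye-loaded with Fluo-8 and read kinetically: 10 s baseline, 3 min after compound (agonist portion), then 2 min after EC20 capsaicin (allosteric enhancer portion). Calcium-bound dye fluorescence at 480/520 nm.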
Numbers without * were called inactive; [ ] = remark or other dose. Unless noted, calls follow the shape of the dose curve; as a rule, active = well fitted curve in the direction sought with a large enough effect; inconclusive = small, poorly fitted or top-dose-only effect, or another doubt; inactive = no such curve, though single readings can be large; an effect the other way counts as inactive or inconclusive.

Screening Cc1ccc(S(=O)(=O)N2C[C@@H]3[C@H]4CC[C@H](C4)[C@@H]3[C@@H](C)[C@@H]2C2CCCCC2=O)cc1 (stereo partly specified) returned AT treatment -2%, RGS4 inhibitor 17%, TRPML1 agonist 92* and TRPML1 inh -10.
Screening Cc1cccc(-n2ncc(C(=O)N3CCN(Cc4ccccc4)CC3)c2C2CCN(C(=O)OC(C)(C)C)CC2)c1 returned RGS4 inhibitor -3%, TRPML1 agonist 51* and TRPML1 inh -15.
For CCCC1(c2ccccc2)NC(=O)N(CC(=O)NCc2ccc(C)cc2)C1=O (stereo unspecified) the results were AT treatment -2%, RGS4 inhibitor 23%, TRPML1 agonist -1, TRPV1 ag 1, TRPML1 inh -13 and TRPV1 potentiator 10.
`COc1ccc(C2c3ccc(O)cc3Oc3ncn(CC(C)C)c(=N)c32)cc1` (stereo unspecified) gave AT treatment 2.8µM*, RGS4 inhibitor 9%, TRPML1 agonist 1, TRPV1 ag -1, TRPML1 inh -7 and TRPV1 potentiator -15.
For CC(C)(C)n1nnnc1C(c1cccs1)N1CCN(C/C=C/c2ccccc2)CC1 (stereo unspecified) the results were TRPML1 agonist 0.
CCN(CC)c1ccc2cc(C(=O)Nc3ccccn3)c(=O)oc2c1 was read as AT treatment 6%, RGS4 inhibitor 4%[11.4 µM], TRPML1 agonist 10, TRPV1 ag 29, TRPML1 inh -15 and TRPV1 potentiator -9.
CCOC(=O)c1ccc(NC(=O)N2CCN(Cc3cccc(F)c3)CC2)cc1 was read as AT treatment 3%, RGS4 inhibitor -17%, TRPML1 agonist 2, TRPV1 ag 81*, TRPML1 inh -5 and TRPV1 potentiator 9.
Screening CSCCNC(=O)c1ccc2nc(C3CCCCC3)oc2c1 returned AT treatment 1%, RGS4 inhibitor 21%, TRPML1 agonist -1, TRPV1 ag 92*, TRPML1 inh 22 and TRPV1 potentiator 1.
CCCC(=O)NC(=S)Nc1cccc(Cl)c1N1CCCCC1 was read as AT treatment 28µM*, RGS4 inhibitor -28%, TRPML1 agonist 2, TRPV1 ag -1, TRPML1 inh -8 and TRPV1 potentiator -11.
`CC(C)CNC(=O)CC1Nc2ccccc2NC1=O` (stereo unspecified) gave AT treatment -2%, RGS4 inhibitor 3%, TRPML1 agonist -1, TRPV1 ag 1, TRPML1 inh 5 and TRPV1 potentiator 0.
Screening COc1cc(C(=O)N2CC(C)OC(C)C2)c([N+](=O)[O-])cc1OC (stereo unspecified) returned AT treatment 7%, RGS4 inhibitor 9%, TRPML1 agonist 0, TRPV1 ag 6, TRPML1 inh -14 and TRPV1 potentiator 26.
O/C(=C\c1nc2ccccc2[nH]1)c1cccs1 was read as AT treatment 0%, RGS4 inhibitor inconclusive, TRPML1 agonist 1, TRPV1 ag 4, TRPML1 inh 15 and TRPV1 potentiator -1.
Screening O=C(c1ccc(Br)o1)N1CCN(Cc2ccc3c(c2)OCO3)CC1 returned AT treatment -1%, RGS4 inhibitor 13%, TRPML1 agonist 3, TRPV1 ag 22, TRPML1 inh -17 and TRPV1 potentiator -20.
O=C(Nc1ccc2oc(=O)ccc2c1)c1ccc(-c2ccc(Cl)cc2)o1 was read as AT treatment -2%, RGS4 inhibitor -10%, TRPML1 agonist -1, TRPV1 ag 3, TRPML1 inh 13 and TRPV1 potentiator 0.
Cc1cc(C)nc(/N=C(\N)Nc2ccc(F)c([N+](=O)[O-])c2)n1 was read as AT treatment -5%, RGS4 inhibitor 38%, TRPML1 agonist 75* and TRPML1 inh -13.
